For 32 molecules, activity change, negative = inhibition and Potency results are on record in PubChem BioAssay (NCATS).

Results filed as inconclusive are left out. Activity calls are given as the source filed them. Calls come from the whole dose curve; as a rule, active = well fitted curve in the direction sought with a large enough effect; inconclusive = small, poorly fitted or top-dose-only effect, or another doubt; inactive = no such curve, though single readings can be large; an effect the other way counts as inactive or inconclusive.
Note: % of control where 0% means no effect.

The target in one experiment is Rap guanine nucleotide exchange factor 3 (Homo sapiens) (UniProt O95398). The experiment is described as follows: Counterscreen qHTS for antagonist of cAMP-regulated guanine nucleotide exchange factor 3 (EPAC1) (AID 1645888).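 Note: fluorescence loss as bound BODIPY-GDP is released from Rap1B.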 As to conditions: Rap1B-BODIPY-GDP nucleotide exchange, fluorescence; series mostly up to 154 µM. The gist of the method: (§1)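 Rap1B-BODIPY-GDP 250 nM + GDP 50 uM; cpds 7-pt, final 9.74 nM–152 uM (activator mode) or from 7.32 nM upwards (inhibitor mode); RT; FI 480/540 nm at 5 and 30 min, then ± cAMP, reread.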
Chain of Rap guanine nucleotide exchange factor 3 (Homo sapiens) (O95398 whole entry, looked up): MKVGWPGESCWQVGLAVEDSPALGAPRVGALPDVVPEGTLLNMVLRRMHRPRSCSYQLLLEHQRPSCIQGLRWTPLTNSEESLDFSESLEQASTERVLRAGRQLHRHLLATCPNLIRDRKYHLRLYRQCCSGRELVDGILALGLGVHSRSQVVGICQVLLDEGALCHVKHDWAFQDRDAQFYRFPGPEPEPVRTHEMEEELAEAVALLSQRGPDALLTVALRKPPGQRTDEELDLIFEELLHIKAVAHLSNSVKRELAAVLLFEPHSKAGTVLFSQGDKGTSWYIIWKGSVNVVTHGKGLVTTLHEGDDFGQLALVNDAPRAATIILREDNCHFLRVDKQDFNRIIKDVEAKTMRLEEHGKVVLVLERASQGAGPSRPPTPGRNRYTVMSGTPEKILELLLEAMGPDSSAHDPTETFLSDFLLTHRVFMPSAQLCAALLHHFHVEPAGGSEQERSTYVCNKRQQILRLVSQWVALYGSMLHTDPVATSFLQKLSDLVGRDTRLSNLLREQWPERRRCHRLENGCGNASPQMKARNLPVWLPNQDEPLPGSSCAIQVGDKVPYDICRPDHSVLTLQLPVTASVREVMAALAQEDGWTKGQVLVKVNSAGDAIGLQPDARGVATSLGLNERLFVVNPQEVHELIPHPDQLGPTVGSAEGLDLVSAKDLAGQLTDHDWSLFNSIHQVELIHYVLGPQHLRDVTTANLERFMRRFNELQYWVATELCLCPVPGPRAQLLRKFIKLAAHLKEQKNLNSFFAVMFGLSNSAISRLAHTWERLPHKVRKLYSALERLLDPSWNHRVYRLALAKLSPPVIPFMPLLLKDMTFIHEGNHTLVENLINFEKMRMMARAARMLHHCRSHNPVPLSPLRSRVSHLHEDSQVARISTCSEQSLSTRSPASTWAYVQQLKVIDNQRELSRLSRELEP
Background: Counterscreens check selectivity or assay interference.
For `CCc1ccc(NC(=O)/C(C#N)=C/c2cc3ccc(C)cc3nc2N2CCOCC2)cc1`, the activity change, negative = inhibition is -18.1% [at 30.8 µM] (inactive).

In the case of `COC(=O)c1cc2oc(C)cc2n1Cc1cc(C)ccc1C`, the Potency entry is “inactive”.

For `O=C(N/N=C/c1cc(Cl)cc([N+](=O)[O-])c1O)NC12CC3CC(CC(C3)C1)C2`, the Potency result was “inactive”.

For `COc1ccc(OC)c(NC(=S)N2c3ccccc3CC2C)c1` (configuration not stated), the activity change, negative = inhibition was -17.1% [at 30.8 µM] (inactive).

For `COC(=O)c1ccc2nc(-c3ccccc3)c(Cc3cccc(F)c3)n2c1`, the activity change, negative = inhibition was 10% [at 30.8 µM] (inactive).

Consider `CC(/C=C/c1ccc(N(C)C)cc1)=N\N=C1\NC(=O)CC(C(=O)Nc2ccccc2)S1` (configuration not stated), for which the activity change, negative = inhibition was -3.02% [at 30.8 µM] (inactive).

As to `COc1ccc(Cl)cc1NC(=O)CN(C)C(C)C(=O)NC(=O)NC1CCCCC1` (configuration not stated), the Potency entry was “inactive”.

`CN1CCS/C1=C\C=C1/SC(=S)N(CC(=O)O)C1=O`: the Potency result was “inactive”.

Take `COc1ccc(-c2ncccc2OC(=O)C23CC4CC(CC(C4)C2)C3)cc1OC`: the activity change, negative = inhibition was -6.96% [at 30.8 µM] (inactive).

`O=c1oc2cc(O)ccc2cc1-c1nnc(Nc2ccccc2F)s1`: the Potency result is “inactive”.

For the molecule `COc1ccc(OC)c(/C=C2\SC(=S)N(Cc3cccnc3)C2=O)c1`, the activity change, negative = inhibition was -3.11% [at 30.8 µM] (inactive).

As to `Cc1ccc(S(=O)(=O)C2(C(=O)Nc3ccc(Br)cc3)CC2)cc1`, the activity change, negative = inhibition was -6.73% [at 30.8 µM] (inactive).

Take `Nc1c(C(=O)C2CC2)sc2nc(-c3cccs3)cc(C(F)(F)F)c12`: the Potency result is “inactive”.

On to `CN(C)c1ccc(C2C=C(c3ccc(Cl)cc3OC(F)F)Nc3ncnn32)cc1` (configuration not stated), for which the activity change, negative = inhibition is -14.7% [at 30.8 µM] (inactive).

For the molecule `COC(=O)C1=CC(C(=O)c2cccs2)=NN(c2ccc(OC)cc2)C1C(=O)OC` (configuration not stated), the activity change, negative = inhibition is -26% [at 30.8 µM] (inactive).

As to `O=C1/C(=C/C=C/c2ccccc2)Oc2c1ccc(O)c2CN1CCN(CCO)CC1`, the activity change, negative = inhibition is 31.1% [at 30.8 µM] (inactive).

With `Cc1cccc(C(C)C)c1-n1nnnc1-c1ccccc1`, the activity change, negative = inhibition is -11.8% [at 30.8 µM] (inactive).

On to `CNC(=O)N(C1=NCC(C)(C)S1)c1ccc(F)c(Cl)c1`, for which the Potency result is “inactive”.

For `COc1ccc(OC)c(/C=C/c2nc3ccccc3[nH]c2=O)c1`, the Potency result is “inactive”.

Regarding `O=S1(=O)NC(c2ccccc2)CC(CC2CCCCC2)O1` (configuration not stated), the activity change, negative = inhibition is -0.437% [at 30.8 µM] (inactive).

For `Nc1ccccc1Oc1ccc2ccccc2c1`, the Potency entry is “inactive”.

As to `Cc1ccc(Nc2cc(C)nc3c(C)ccc([N+](=O)[O-])c23)cc1`, the activity change, negative = inhibition was 4.53% [at 30.8 µM] (inactive).

For `CN(C)c1ccc(/C=C(\C#N)C(=O)c2ccccc2)cc1`, the activity change, negative = inhibition was 15.5% [at 30.8 µM] (inactive).

Turning to `COC(=O)C1=CN(C(C)c2ccccc2)C=C(C(=O)OC)C1c1cc(OC)c(OC)c(OC)c1` (configuration not stated), the Potency entry is “inactive”.

`CN(C)c1ccc(/C=C/C(=O)c2cccc(Br)c2)cc1`: the activity change, negative = inhibition was 21.2% [at 30.8 µM] (inactive).

`Cc1ccc2nc(/C(C#N)=C\c3ccc(N4CCOCC4)o3)[nH]c2c1`: the activity change, negative = inhibition is 15.8% [at 30.8 µM] (inactive).

On to `CCOC(=O)C1CCCN(c2c(C(=O)c3ccccc3)cnc3ccc(OC)cc23)C1` (configuration not stated), for which the activity change, negative = inhibition is 19.5% [at 30.8 µM] (inactive).

With `CC(NC(=O)/C(C#N)=C/c1ccc(N2CCOCC2)cc1)c1ccccc1` (configuration not stated), the Potency result is “inactive”.

For another experiment the target is unchanged. Put plainly: Counterscreen qHTS for agonist of cAMP-regulated guanine nucleotide exchange factor 3 (EPAC1) (AID 1645889). Note: nearly all actives have a fitted effect of over 40% in size. The following applies: EPAC1 Rap1B-BODIPY-GDP exchange, fluorescence; series mostly up to 154 µM. The gist of the method:
as §1
For `COc1ccccc1-c1oc2ccccc2c1-c1ccc2c(c1)OCO2`, the Potency result is “inactive”.

In the case of `O=C(O)c1cc(Nc2cc(Cl)c3nonc3c2[N+](=O)[O-])ccc1O`, the Potency entry is “inactive”.

For the molecule `Fc1cc(F)cc(-c2c(-c3ccccc3)ncc3ccc(F)cc23)c1`, the Potency entry is “inactive”.

For `O=C1OC(c2ccccc2)(c2cc(Br)c(O)c(Br)c2)c2ccccc21` (configuration not stated), the Potency result is “inactive”.
